From PubChem BioAssay AID1220 (Sanford-Burnham Center for Chemical Genomics, 2008) come the findings set out here.

The structures appear in SMILES notation. Among all 190,000 compounds or so, about 1,300 (0.68%) were called active. The entries come from a sample that favours actives as a whole. A number with no mark means an inactive call. Cut-off read from the data, not from the text of the source: active = inhibition above about 50%; inactive = the rest.

The target of the test is Mannose-6-phosphate isomerase (Homo sapiens) (UniProt P34949). Put plainly: human PMI inhibitors, high substrate, primary screen, biochemical, fluorescence intensity, high mannose 6-phosphate (AID 1220). The settings on record: recombinant PMI enzyme, coupled fluorescence intensity; at 20 µM; hits give high values.
Mannose-6-phosphate isomerase (Homo sapiens), sequence (P34949 whole entry, looked up): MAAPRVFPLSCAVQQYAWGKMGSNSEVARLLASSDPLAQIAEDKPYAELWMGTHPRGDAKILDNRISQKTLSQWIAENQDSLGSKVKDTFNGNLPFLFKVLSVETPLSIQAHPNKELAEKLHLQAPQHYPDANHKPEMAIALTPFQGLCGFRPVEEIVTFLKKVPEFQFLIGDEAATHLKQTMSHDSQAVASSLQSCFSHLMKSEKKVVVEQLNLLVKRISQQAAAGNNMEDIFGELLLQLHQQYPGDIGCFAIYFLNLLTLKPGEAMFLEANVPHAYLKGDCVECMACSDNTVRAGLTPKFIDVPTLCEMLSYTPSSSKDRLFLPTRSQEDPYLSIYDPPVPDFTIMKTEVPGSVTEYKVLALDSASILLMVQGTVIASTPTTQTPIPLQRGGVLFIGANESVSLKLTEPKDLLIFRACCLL
As usually defined, the inhibition is the relative decrease from the control value, in per cent. Turning to `CCOC(=O)c1cc2c(ccn2C)n1CC(=O)N1CCC(C)CC1`, the inhibition is 13.8%.
Then `CCn1c(CSc2nc3ccccc3s2)nnc1SCC(N)=O`, with 1.7%; and `Nn1cnnc1SCC(=O)Nc1ccc2c(c1)OCCO2`, with 9.6%; and `O=S(=O)(NCc1ccc(F)cc1)c1cccc(S(=O)(=O)N2CCOCC2)c1`, with -0.5%.
Then `COc1cc(N)c(Cc2nccc3cc(OC)c(OC)cc23)cc1OC`, with 56.4% (active); and `O=C1c2ccccc2-c2onc3ccc(NCCCn4ccnc4)c1c23`, with 14.4%.
As to `COc1cc(/C=N/NC(=O)[C@H](Cc2c[nH]c3ccccc23)NC(=O)OCC(C)C)cc([N+](=O)[O-])c1O`, the inhibition was 14.5%.
Take `COc1ccc(C2CC(=O)N3CN(c4ccc(C)c(Cl)c4)CSC3=C2C#N)cc1` (centres undefined): the inhibition was 19.1%.
Then `Cc1cccc(NCC(=O)c2c(N)n(C)c(=O)n(C)c2=O)c1C`, with 59% (active); and `COCCn1c(C)cc(C(=O)CSc2nc3ccccc3o2)c1C`, with -1.7%.
`O=C1C=C(N(CCO)Cc2ccccc2)c2ccccc2C1=O`: the inhibition is 64.6% (active).
As to `COc1ccc(C(=O)N2CCCC2)cc1S(=O)(=O)N1CCC(C)CC1`, the inhibition is 5.6%.
With `COc1c(C)cccc1C(=O)NC(=S)Nc1ccc2c(c1)Cc1ccccc1-2` the figure was 8.2%; with `CC(/C=C/c1ccccc1)=N\Nc1ccccc1[N+](=O)[O-]`, 0.8%; with `O=C1C(c2ccc(F)cc2)N(Cc2ccc3c(c2)OCO3)C(=O)CN1C1CCCC1` (centres undefined), 7.2%.
With `O=C(c1cccc(Br)c1)N1CCN(S(=O)(=O)N2CCOCC2)CC1` the figure was -0.4%; with `ONc1cccnc1-n1nc(C(F)(F)F)cc1C(F)(F)F`, 67.9% (active).
Regarding `CCOC(=O)c1cnc2ccc(OC)cc2c1NCc1ccccc1`, the inhibition was 27.2%.
Then `O=C(/C=C/c1ccccc1Cl)NCc1ccccc1`, with 7.8%; and `Oc1ccc(-c2cn3c(n2)SCC3)cc1`, with -10.9%; and `CC(=O)Nc1cc(Cl)c(N=Cc2ccc(O)cc2O)cc1Cl`, with 63.3% (active).
For `Cc1ccc(NC(=O)c2ccc(Nc3c([N+](=O)[O-])cc([N+](=O)[O-])cc3[N+](=O)[O-])cc2)cc1`, the inhibition was 3.9%.
For `C=C1C(=O)[C@@]23[C@H](O)C[C@@H]4C(C)(C)CC[C@H](O)[C@]4(C)[C@@H]2C[C@H](O)[C@@H]1[C@H]3O`, the inhibition is 52.3% (active).
For the molecule `Cc1cc(-c2ccco2)n(-c2ccccc2)n1`, the inhibition is 50.5% (active).
Then `O=S(=O)(Nc1nc2ccccc2nc1Cl)c1ccccc1`, with -6.6%.
As to `Cc1ccc(/C=C(/C#N)C(=O)NC(=O)Oc2ccccc2)cc1`, the inhibition was 3.4%.
For the molecule `c1ccc(NC2=Nc3cccc4cccc2c34)cc1`, the inhibition was 9.8%.
With `CCOC(=O)Cc1csc(NC(=O)c2cc(=O)c3ccccc3o2)n1` the figure was -6.1%; with `O=C(c1cc2nc(-c3ccc(Cl)cc3)cc(C(F)(F)F)n2n1)N1CCOCC1`, 9.1%.
With `NNC(=O)COc1ncn(-c2ccccc2)n1`, the inhibition was 4.5%.
Consider `O=C(Nc1nccs1)c1ccc(CSc2nnnn2-c2ccccc2)cc1`, for which the inhibition was -6.7%.
Take `CCCCOC(=O)c1cc(=O)[nH]c2ccccc12`: the inhibition is 6.8%.
As to `O=C(c1ccc2c3c(cccc13)CC2)C1CCCN(Cc2cccnc2)C1` (centres undefined), the inhibition is 11.4%.
Then `CSc1ccccc1NC(=O)CO/N=C(\C)c1cc2ccccc2o1`, with 14.6%; and `CS(=O)(=O)N1CCN(c2ccccc2NC(=O)CSc2nnc(-c3ccco3)o2)CC1`, with 0.5%.
Consider `COc1cc(C2C(C#N)=C(C)NC(C)=C2C#N)cc(OC)c1OC`, for which the inhibition was 2%.
As for `COc1ccc(NC(=O)c2ccc(Br)o2)cc1`, the inhibition is 13.3%.
With `CN(C)C(=S)Nc1ccc2c(c1)OCO2` the figure was 11.8%.
Consider `Cn1c(Cn2c(=O)sc3ccccc32)nnc1SCC(=O)Nc1ccccc1F`, for which the inhibition was 0.2%.
Turning to `CCN(CC)C(=S)SCC(=O)c1ccccc1`, the inhibition was 7.7%.
Then `COC(=O)COc1ccc(/C=C2/NC(=O)N(CC(=O)OC)C2=O)cc1`, with 1.1%; and `CCOC(=O)c1cc2c(ccn2C)n1CC(=O)N1C(C)CCCC1C` (centres undefined), with 52% (active); and `NC(=O)C1CCN(C(=O)C2CCN(S(=O)(=O)c3ccccc3)CC2)CC1`, with 5%.
Consider `[O-][n+]1ccc(C2CC2)cc1`, for which the inhibition is 7.7%.
For the molecule `O=C(Cn1nc(CNc2ccc(Cl)cc2)[n+]2c1CCCCC2)c1ccc(Br)cc1`, the inhibition is 9.2%.
As to `COc1cc(OC)c2c(c1)C(=O)OC2`, the inhibition is -32.4%.
In the case of `O=C(/C=C/c1ccc(Br)o1)NCCCN1CCOCC1`, the inhibition was -2.7%.
With `Cc1cccnc1NCc1ccc(O)c2ncccc12` the figure was 63.6% (active).
Then `CCn1cc(C(=O)N2CCc3ccccc32)c(=O)c2cc(S(=O)(=O)N3CCCCCC3)ccc21`, with 5.7%; and `CCOC(=O)C1CCCN(C2CC(=O)N(c3ccc(C)cc3)C2=O)C1` (centres undefined), with -2.1%; and `CCOC(=O)C1CCN(c2c(NCc3ccc(C(=O)N(C)Cc4ccccc4)cc3)c(=O)c2=O)CC1`, with -6.2%.
Regarding `Cc1cc2cc(NC(=O)c3ccco3)ccc2[nH]1`, the inhibition is 10.8%.
With `CC(C)(C)N(NC(=O)OCc1ccccc1)C(=O)c1ccccc1`, the inhibition was 2.3%.
On to `COc1ccc2c(c1)Cc1sc(NC(=O)c3ccccc3)nc1-2`, for which the inhibition was -13.1%.
Then `Nc1cc(=O)[nH]c(SCC(=O)Nc2cccc(Cl)c2Cl)n1`, with 4.4%.
Consider `COc1ccc(CNCC(O)(c2ccccc2)c2ccccc2)cc1OC`, for which the inhibition is -0.4%.
For the molecule `CCN(CC)C(=O)Cn1cc(S(=O)(=O)CC(=O)Nc2ccc3c(c2)OCCO3)c2ccccc21`, the inhibition was 1.2%.
Then `C=CCn1c(O)c(C(CC)=NCCN2CCOCC2)c(=O)[nH]c1=O`, with -15.4%; and `CC(=O)N(C)c1ccc(NC(=S)Nc2ccccc2)cc1`, with 2.5%.
In the case of `Nc1[nH]nc2nc(NCc3ccccc3)c3c(c12)CCN(Cc1ccccc1)C3`, the inhibition is 3.5%.
Regarding `COc1cc(C(=O)NCCC(=O)N2CCN(C)CC2)cc(OC)c1OC`, the inhibition is -1%.
As for `COC(=O)c1ccccc1NC(=S)N1CCN(c2ccccn2)CC1`, the inhibition was 5.5%.
For `Cc1ccc(-n2nc(C(=O)O)c3ccccc3c2=O)cc1C`, the inhibition is -1.7%.
For `COc1ccc(-n2c(NC(=O)c3ccc(Br)o3)c(C#N)c3nc4ccccc4nc32)cc1`, the inhibition is 66.9% (active).
As for `N#Cc1cc([N+](=O)[O-])ccc1N1CCN(c2ccccc2O)CC1`, the inhibition was 10.8%.
With `N#CC1=C(N)Oc2c(O)cc3ccccc3c2C1c1ccsc1` (centres undefined) the figure was 30.3%.
In the case of `Cc1ccc(NC(=O)c2cc3c(s2)CCC3)cc1S(=O)(=O)N1CCOCC1`, the inhibition was 8.8%.
Consider `CC(=O)c1cc2c(O)c(O)ccc2o1`, for which the inhibition is 71% (active).
Take `CC(=O)N=Cc1c(C)c(C#N)c(=O)n(C)c1O`: the inhibition was 53% (active).
For `CC(C)CCNC(=O)C(c1ccc(O)cc1)N(Cc1cccs1)C(=O)C1COc2ccccc2O1` (centres undefined), the inhibition was 9.3%.
Regarding `NS(=O)(=O)c1ccc(NC(=S)NCc2ccc3c(c2)OCO3)cc1`, the inhibition was 17.1%.
As for `COc1cc(/C=N\NC(=O)C2C(=O)NCC2c2ccccc2)cc(OC)c1O` (centres undefined), the inhibition was 50.9% (active).
For the molecule `O=C(Oc1cccc2cccnc12)c1cccc([N+](=O)[O-])c1`, the inhibition is 44.3%.
Regarding `COC(=O)c1c(N)n(-c2ccc(N3CCOCC3)cc2)c2nc3ccccc3nc12`, the inhibition is 20%.
With `Cc1cccc(C)c1NC(=O)CSc1nnc(-c2cccnc2)o1` the figure was 5.5%; with `COc1ccc(-n2c(C)c3c(OC)cccc(=O)c3c2C)cc1`, 46.4%; with `Cc1cc(C)c2ccc(N)nc2c1O`, 26%.
As to `CCCNS(=O)(=O)c1ccc(CCC(=O)Nc2ccc3c(c2)OCCO3)cc1`, the inhibition is 50.1% (active).
With `O=C(N/N=C/c1ccc2c(c1)OCO2)c1sc2cccc(Cl)c2c1Cl`, the inhibition was 12.6%.
Then `O=c1nc2s/c(=C\c3ccc(-c4ccccc4[N+](=O)[O-])o3)c(=O)n2nc1-c1ccccc1`, with 50.5% (active).
In the case of `Cc1ccc(S(=O)(=O)c2c(N)n(Cc3ccco3)c3nc4ccccc4nc23)cc1`, the inhibition is -3.1%.
On to `CC(=O)Nc1ccc2ccccc2c1`, for which the inhibition was 6.5%.
With `O=C(NCc1ccco1)c1ccc(CN2CCOCC2)cc1`, the inhibition is -9.5%.
Then `C=CCc1c(OC)ccc2ccc(=O)oc12`, with 0.3%; and `CCOC(=O)c1cnc(SC2CC(=O)N(c3ccc(C)cc3)C2=O)nc1N` (centres undefined), with -5.1%.
With `COc1ccc2c(c1)C1=NN(/C(C)=C\C(C)=O)C(c3ccccc3)C1CC2` (centres undefined), the inhibition was 47.7%.
For `COc1ccc(CC(=O)Nc2ccc(OC)c(NC(=O)c3ccco3)c2)cc1`, the inhibition was 11.2%.
With `O=C(CCC(=O)N/N=C/c1cc(Cl)cc(Cl)c1O)NCc1ccccc1`, the inhibition was 17.9%.
With `Cc1ccc(/C(C#N)=C\c2ccc(N3CCOCC3)o2)cc1`, the inhibition was 14.1%.
On to `COc1ccc(-n2c(Cn3c(=O)sc4ccccc43)nnc2SCC(=O)N2CCCC2)cc1`, for which the inhibition was -4.6%.
In the case of `O=C(O)CNC(=O)CC1S/C(=N/N=C2/NC(=O)CS2)NC1=O` (centres undefined), the inhibition is 29.5%.
As to `COc1ccc(N2CCN(C(=O)COc3ccc4ccccc4c3)CC2)cc1`, the inhibition was 6.1%.
With `CCOC(=O)C1=C(c2ccccc2)NC(SCC(=O)Nc2cccc(C)c2)=C(C#N)C1c1ccco1` (centres undefined) the figure was 15.6%; with `CCCCCn1c(NC(=O)c2ccco2)c(S(=O)(=O)c2ccc(C)cc2)c2nc3ccccc3nc21`, 50.2% (active).
Take `CCOc1cc(NC(=S)NCCOC)c(OCC)cc1NC(=O)c1ccco1`: the inhibition was 22.6%.
Take `O=C1C(Cl)=C(Nc2ccccc2)C(=O)c2ccccc21`: the inhibition is 52.5% (active).
In the case of `COc1cc2ccnc(Cc3cccc(OC)c3OC)c2cc1OC`, the inhibition was 44.9%.
As to `CCCCc1nnc(NC(=O)C(C)Sc2nc(N)cc(=O)[nH]2)s1` (centres undefined), the inhibition was 0.4%.
Consider `CN1CCCN(C(=O)CNC(=O)Cc2ccccc2)CC1`, for which the inhibition is 4.9%.
